Source: PubChem (National Center for Advancing Translational Sciences (NCATS))
NPC1 prom act: qHTS Assay for NPC1 Promoter Activators. Huh7 NPC1 promoter luciferase reporter, 24 h. Potency, µM (highest dose often 9.22 µM), inactives show top-dose activation, hits mostly activators. hit rate 2.4% among 320,000. AID 485313, 2010; further: % of control where 0% means no effect; nearly all actives have a fitted effect of over 60% in size
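Compounds in DMSO were transferred onto Huh7 NPC1-luciferase reporter cells pre-incubated 2 h; after 24 h at 37 °C, Amplite reagent was dispensed and luminescence recorded 10 min later.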
ELG1 genotoxic: qHTS screen for small molecules that induce genotoxicity in human embryonic kidney (HEK293T) cells expressing luciferase-tagged ELG1; Potency, µM (series often up to 46 µM), for the others: at the highest dose activity change, positive = activation, most hits filed as activators; HEK293T ELG1-luciferase reporter, luminescence, 16 h; hit rate 1.3% among 330,000; further: % of control where 0% means no effect; nearly all actives have a fitted effect of over 60% in size
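Quantitative HTS format in 1536-well plates. HEK293T ELG1-luciferase reporter cells receive test compound and are incubated 16 hr at 37 °C, 5% CO2; ONE-Glo added, 30 min room temperature, then luminescence read.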
ELG1 repair inh: qHTS screen for small molecules that inhibit ELG1-dependent DNA repair in human embryonic kidney (HEK293T) cells expressing luciferase-tagged ELG1; HEK293T ELG1-luciferase reporter, luminescence, 16 h; DNA damage induced by 5-fluorouridine; Potency, µM (series often up to 46.1 µM), without a hit: top-dose activity change, negative = inhibition, hits mostly inhibitors; hit rate 2.3% among 330,000; further: on the % scale 0 is the no-effect control and ±100 the full control effect; nearly all actives have a fitted effect of over 55% in size
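Luminescence from the luciferase reporter, measured 30 min after ONE-Glo reagent at room temperature, was the read-out. Beforehand, 2,000 cells per well were exposed for 16 hr at 37 °C to 5-fluorouridine together with compound or vehicle.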
Rab9 prom act: qHTS Assay for Rab9 Promoter Activators; Huh7 Rab9 promoter-luciferase reporter, luminescence, 24 h; hit rate 2.8% among 320,000; AID 485297, 2010; Potency, µM (doses to about 9.22 µM), inactives show top-dose activation, negative = inhibition, most hits filed as activators; further: % of control where 0% means no effect; nearly all actives have a fitted effect of over 60% in size
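Huh7 reporter line, Rab9 promoter upstream of luciferase. Compound exposure 24 h at 37 °C in reduced-serum medium with 10% FBS. Read-out: luminescence.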
SMN2 splice enh: qHTS Assay for Enhancers of SMN2 Splice Variant Expression; AID 1458, 2008; HEK293 SMN2-luciferase splicing reporter, luminescence, 30-36 h; Potency, µM (doses to about 46.1 µM), inactives show at the top dose activity change, positive = activation, usual class: activators; hit rate 2.8% among 210,000; further: % of control where 0% means no effect; nearly all actives have a fitted effect of over 55% in size
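HEK293 cells carry an SMN2 minigene-luciferase reporter in which exon 7 inclusion puts luciferase in frame. Cells were seeded at 2000 cells/well, attached for 10-12 hours, then exposed to compounds for 30-36 hours at 37C before ONE-Glo luminescence.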
FLuc counter: qHTS profiling assay for firefly luciferase inhibitor/activator using purifed enzyme and Km concentrations of substrates (counterscreen for miR-21 project); Potency, µM (titrated, usually from 57.5 µM), for the others: at the highest dose activity change, negative = inhibition, actives largely listed as inhibitors; purified FLuc, Km substrates, luminescence inhibition; AID 588342, 2011; Luciferin 4-monooxygenase (Photinus pyralis), P08659; hit rate 6.9% among 360,000;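 further: plate controls were vehicle for no effect and reference inhibitor for full effect; nearly all actives have a fitted effect of over 55% in size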
Target sequence (P08659 whole entry, looked up): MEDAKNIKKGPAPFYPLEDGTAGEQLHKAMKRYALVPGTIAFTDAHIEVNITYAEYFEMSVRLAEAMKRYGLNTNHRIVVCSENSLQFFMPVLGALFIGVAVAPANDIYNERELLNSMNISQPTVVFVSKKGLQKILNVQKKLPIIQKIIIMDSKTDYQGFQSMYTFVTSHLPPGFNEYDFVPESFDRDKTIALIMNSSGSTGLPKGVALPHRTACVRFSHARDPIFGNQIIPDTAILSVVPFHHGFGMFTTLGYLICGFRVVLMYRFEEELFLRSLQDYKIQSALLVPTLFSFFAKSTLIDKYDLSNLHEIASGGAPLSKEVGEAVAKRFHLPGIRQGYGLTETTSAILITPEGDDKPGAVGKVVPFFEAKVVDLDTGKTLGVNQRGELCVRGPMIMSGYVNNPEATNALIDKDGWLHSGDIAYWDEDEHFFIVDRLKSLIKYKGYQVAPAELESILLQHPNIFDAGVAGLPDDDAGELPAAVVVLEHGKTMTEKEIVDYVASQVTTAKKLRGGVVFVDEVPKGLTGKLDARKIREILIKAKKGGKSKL
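Purified P. pyralis luciferase (10nM final) with 10uM D-luciferin and 10uM ATP (Km levels) in 50mM Tris acetate pH 7.5, 10mM Mg acetate, 0.01% Tween-20, 0.05% BSA; qHTS 6-point titration, ~60 µM downward; luminescence read.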
* marks the source's active call; other numbers are inactive results; ? = inconclusive; / = no result shown. This is a sample that favours compounds with a hit; in the whole collection about 9.3% have one here. The call rests on the fitted dose curve; in most records, active means well fitted curve in the direction sought with a large enough effect; inconclusive means small, poorly fitted or top-dose-only effect, or another doubt; inactive means no such curve, though single readings can be large; an effect the other way counts as inactive or inconclusive. Potency means the concentration at half of the fitted maximal effect.

SMILES	NPC1 prom act	ELG1 genotoxic	ELG1 repair inh	Rab9 prom act	SMN2 splice enh	FLuc counter
Cc1cccc(C(=O)N(Cc2ccco2)Cc2ccccc2F)c1	/	/	/	/	-25%	-17%
COc1ccccc1C1CC(c2ccccc2)=NN1S(=O)(=O)c1ccccc1 (configuration not stated)	1%	-9%	23µM*	-4%	/	-1%
Cc1oc(C(C)(C)C)cc1C(=O)Nc1cccc(/C=C/C(=O)O)c1	-3%	10%	7%	-19%	0%	12µM*
O=C(Nc1ccc2oc(-c3cccc4ccccc34)nc2c1)c1ncn[nH]1	?	?	?	2.8µM*	?	?
Cc1ccc(C)c(NC(=O)CSc2ccc3nc(-c4ccccc4)cn3n2)c1	/	/	/	/	/	-16%
COc1ccc(-n2cc(CN(C)CCO)c(-c3cccc(F)c3)n2)cc1	0.45µM*	?	?	0.63µM*	/	2.1µM*
Fc1ccc(-n2nnc(-c3cccnc3)n2)cc1	?	?	?	3.2µM*	/	15µM*
Cc1ccc2nsnc2c1NC(=O)c1sc2ccccc2c1Cl	0%	12%	14%	0%	-8%	0%
Cc1nn(CC(=O)c2ccc3c(c2)OCCO3)c(=O)c(C#N)c1C	/	9%	18%	/	/	/
COc1ccc(-c2cc(C(=O)NCC(C)C)no2)cc1	1.4µM*	2.6µM*	?	0.71µM*	11µM*	2.4µM*
CCOc1ccc(N2Cc3ncccc3C2=O)cc1	3.2µM*	?	?	2.5µM*	10µM*	13µM*
O=C(CN1CSCC1=O)N1CCN(S(=O)(=O)c2cccc(F)c2)CC1	1%	0%	8%	0%	/	/
Cc1ccc(CNC(=O)CCc2c(C)c3ccc(O)c(C)c3oc2=O)cc1	/	/	/	/	1%	0%
Cc1c(Cl)cccc1NC(=O)Cn1c(-c2ccc(F)cc2)noc1=O	-3%	-2%	5%	-15%	/	?
COc1ccc(C(=O)N2CCN(c3ccc(NC(=O)c4cccs4)cc3)CC2)cc1	-6%	-24%	12µM*	1%	/	-1%
CNc1ncc(C(=O)c2ccc(Cl)cc2)s1	3.5µM*	?	?	2.8µM*	13µM*	11µM*
O=c1[nH]cnc2nn(-c3ccccc3)nc12	?	?	?	?	?	21µM*
Cc1cc(C)c2c(N)c(C(=O)NNC(=O)c3ccccc3)sc2n1	3.2µM*	?	?	3.5µM*	11µM*	?
O=c1[nH]c(SCc2c(F)cccc2Cl)nc2c1CCCC2	/	/	/	/	/	-4%
O=C(CN1CCCC1)Nc1ccc(Br)cc1[N+](=O)[O-]	14%	14%	0%	12%	/	?
CCOc1ccc(NC(=NCc2ccc3c(c2)OCO3)SC2CC(=O)N(c3ccc(OCC)cc3)C2=O)cc1 (configuration not stated)	?	?	?	?	22µM*	-9%
Cc1c(C(=O)Nc2ccccc2F)cnn1-c1ccccc1	2.5µM*	8.2µM*	?	1.4µM*	/	5.4µM*
CCOc1ccc(N2CC(C)Cn3c2nc2c3c(=O)n(CC(=O)O)c(=O)n2C)cc1 (configuration not stated)	/	/	/	/	-9%	0%
COc1ccc(CNC(=O)CN2C(=O)CCn3nc(-c4cn(C)c5ccccc45)cc32)cc1	/	/	/	/	/	-18%
Cc1ccc(NC(=O)N/C=C/c2ccccc2)cc1	0.89µM*	?	?	1.4µM*	14µM*	2.1µM*
